This is an account of results in PubChem BioAssay (Tox21).

For experiment [1], the target named is Luciferin 4-monooxygenase (Photinus pyralis) (UniProt P08659). The experiment is described as follows: qHTS assay to identify small molecule inhibitors of firefly luciferase (AID 1224835). Further: nearly all actives have a fitted effect of over 25% in size. The method in brief:
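Quantitative HTS format; KM concentrations of both substrates. Purified P. pyralis FLuc activity quantified from luminescence images.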
(qHTS replaces the single test concentration by a dilution series.)

Experiment [2] in a line: qHTS assay to identify small molecule agonists of the constitutive androstane receptor (CAR) signaling pathway - cell viability counter screen (AID 1224836). Further: nearly all actives have a fitted effect of over 45% in size. In a few lines: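 HepG2-CYP2B6-hCAR, 2500 cells/well, 4 h pre-incubation; cpd 15 conc + PK11195 0.75 uM final; 23 h, 37 C/5% CO2; CellTiter-Fluor, fluorescence.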
Experiment [3] can be described thus: qHTS assay to identify small molecule antagonists of the constitutive androstane receptor (CAR) signaling pathway - cell viability counter screen (AID 1224837). Further: nearly all actives have a fitted effect of over 45% in size. In a few lines:
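Using CellTiter-Fluor, viability is scored in HepG2 cells stably carrying hCAR and a 2.2kb CYP2B6 reporter after 23 hr compound exposure across 15 concentrations, with CITCO present at 50 nM.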

In experiment [4] the target is Nuclear receptor subfamily 1 group I member 3 (Homo sapiens) (UniProt Q14994). The experiment is described as follows: qHTS assay to identify small molecule antagonists of the constitutive androstane receptor (CAR) signaling pathway (AID 1224838).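 Further: HepG2 cells stably expressing hCAR with CYP2B6 luciferase reporter stimulated by CITCO; nearly all actives have a fitted effect of over 40% in size.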 The method in brief:
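Reporter luminescence was quantified after 24 h exposure of hCAR/CYP2B6-2.2kb double-stable HepG2 cells to compounds at 15 concentrations in the presence of 50 nM CITCO final.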

For experiment [5] the target is unchanged. The experiment is described as follows: qHTS assay to identify small molecule agonists of the constitutive androstane receptor (CAR) signaling pathway (AID 1224839). Further: nearly all actives have a fitted effect of over 15% in size. Further: potency means the concentration at half of the fitted maximal effect.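 On activation: HepG2 cells stably carrying human CAR and a CYP2B6 luciferase reporter.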 The method in brief: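 HepG2-CYP2B6-hCAR cells, 2500/well, 4 h pre-incubation; compounds 15 conc.; PK11195 0.75 uM final; 24 h, 37 C/5% CO2; ONE-Glo luciferase read.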
The nature of experiment [6]: qHTS assay to identify small molecule antagonists of the estrogen related receptor signaling pathway with the pleiotropic PPARgamma coactivator (PGC) from Tox21 10K library - cell viability counter screen (AID 1224840; active means well fitted cell-killing curve with a large enough effect in the repeat runs, not every such curve was filed as active; further: nearly all actives have a fitted effect of over 40% in size). The method in brief: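 Here the PGC/ERR cells serve as a cytotoxicity control: they are exposed to compounds for 17.5 hours at 37 C, and live-cell signal is quantified using CellTiter-Fluor fluorescence.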

The nature of experiment [7]: qHTS assay to identify small molecule antagonists of the estrogen related receptor signaling pathway with the pleiotropic PPARgamma coactivator (PGC) from Tox21 10K library (AID 1224841; call rule not given here; further: actives are mostly falling curves and most rising ones were filed inactive; nearly all actives have a fitted effect of over 50% in size). The method in brief: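 Each well held 2,000 PGC/ERR cells, pre-incubated six hours (37 C, 5% CO2). Test substances in DMSO were added by pin tool and left for 18 h at 37 C before luciferase detection by One-Glo.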

Experiment [8] can be described thus: qHTS assay to identify small molecule agonists of the estrogen related receptor signaling pathway with the pleiotropic PPARgamma coactivator (PGC) from Tox21 10K library (AID 1224842). Further: nearly all actives have a fitted effect of over 15% in size. The method in brief:
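PGC/ERR reporter cells (NTP line) were seeded 2,000 per well, rested 6 h at 37 C/5% CO2, then pin-dosed with compounds in DMSO for 18 h at 37 C; luciferase read by One-Glo luminescence after 30 min at room temperature.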

The target of experiment [9] is Thyrotropin receptor (Homo sapiens) (UniProt P16473). The experiment is described as follows: qHTS assay to identify small molecule agonists of the thyroid stimulating hormone receptor (TSHR) signaling pathway (AID 1224843; calls by dose curve; further: nearly all actives have a fitted effect of over 45% in size). The method in brief: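 TSHR-expressing HEK293 cells (800 per well) were exposed to compounds for 30 min at room temperature. cAMP was then detected by HTRF competition with cAMP-d2 and anti-cAMP cryptate, read after 1 h at room temperature. Fifteen concentrations, triplicate.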
Thyrotropin receptor (Homo sapiens), sequence (P16473 whole entry, looked up): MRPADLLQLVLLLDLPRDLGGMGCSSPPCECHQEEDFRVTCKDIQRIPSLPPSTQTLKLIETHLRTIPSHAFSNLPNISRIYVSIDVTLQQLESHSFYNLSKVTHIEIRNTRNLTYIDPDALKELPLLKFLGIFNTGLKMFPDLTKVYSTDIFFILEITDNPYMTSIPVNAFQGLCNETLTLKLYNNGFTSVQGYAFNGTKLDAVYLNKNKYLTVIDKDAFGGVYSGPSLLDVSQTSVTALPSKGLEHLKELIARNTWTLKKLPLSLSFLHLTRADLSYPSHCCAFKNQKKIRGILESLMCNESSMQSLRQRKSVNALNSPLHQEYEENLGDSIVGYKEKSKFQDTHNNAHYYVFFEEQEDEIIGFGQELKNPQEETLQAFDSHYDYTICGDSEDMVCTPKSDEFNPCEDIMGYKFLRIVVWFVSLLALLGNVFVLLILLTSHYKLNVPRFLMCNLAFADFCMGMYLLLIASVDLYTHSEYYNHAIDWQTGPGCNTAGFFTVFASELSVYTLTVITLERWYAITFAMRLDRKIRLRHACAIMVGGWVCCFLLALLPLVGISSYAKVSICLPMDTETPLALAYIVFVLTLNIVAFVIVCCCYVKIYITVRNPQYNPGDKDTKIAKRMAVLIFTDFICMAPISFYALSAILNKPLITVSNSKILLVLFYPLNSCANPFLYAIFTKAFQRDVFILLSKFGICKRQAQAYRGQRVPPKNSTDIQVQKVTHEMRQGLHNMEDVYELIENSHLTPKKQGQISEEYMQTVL

Experiment [10] can be described thus: qHTS assay to identify small molecule agonists of the hypoxia (HIF-1) signaling pathway - cell viability counter screen (AID 1224844; calls by dose curve; further: nearly all actives have a fitted effect of over 50% in size). In a few lines: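 Multiplexed with the HRE beta-lactamase assay, this viability read used CellTiter-Glo luminescence (30 min, RT) on HRE-bla ME-180 cells treated 17 hrs with compounds in 0.5% dialyzed FBS medium.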
The nature of experiment [11]: qHTS assay to identify small molecule agonists of H2AX (AID 1224845; active means well fitted activation curve with a large enough effect in the signal ratio in the repeat runs, not every such curve was filed as active; the % refers to the signal ratio). In a few lines: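 Wild-type CHO-K1 cells plated overnight, then exposed 3 hr at 37C to compounds at 15 concentrations (0.76% DMSO). Lysed, then HTRF anti-pH2AX(S139)-cryptate/anti-H2AX-d2 detection after 24 hr at room temperature; emissions 665 and 620 nm.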
The nature of experiment [12]: qHTS assay to identify small molecule agonists of the hypoxia (HIF-1) signaling pathway (AID 1224846; active means well fitted activation curve with a large enough effect in the signal ratio in the repeat runs, not every such curve was filed as active; the % refers to the signal ratio). In a few lines: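 Hypoxia-pathway activation was scored as increased beta-lactamase from an HRE-controlled reporter in ME-180 cells; plated at 2,000 cells per well with 0.5% dialyzed FBS, they were exposed 17 hrs to compounds and then given CCF4-AM.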
Experiment [13] is described as follows: qHTS assay to identify small molecule antagonists of the estrogen related receptor (ERR) signaling pathway from Tox21 library (AID 1224848). Further: nearly all actives have a fitted effect of over 50% in size. Further: potency means the concentration at half of the fitted maximal effect. The method in brief:
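Cells: ERR line, 2,000/well; 6 h preincubation 37 C/5% CO2. Cpd in DMSO via pin tool; 18 h, 37 C. ONE-Glo, 30 min RT, luminescence.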

Experiment [14] in a line: qHTS assay to identify small molecule agonists of the estrogen related receptor (ERR) signaling pathway from Tox21 library (AID 1224849; calls by dose curve; further: nearly all actives have a fitted effect of over 15% in size). Conditions: ERR reporter cell line, ONE-Glo luciferase, 18 h; at 92.4 µM (top of the series). The method in brief:
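Six hours post-seeding at 37 C/5% CO2, ERR cells receive DMSO-solubilised compounds; after 18 h at 37 C, ONE-Glo reagent is applied and luminescence recorded.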

Experiment [15] in a line: qHTS RealTime-Glo MT Cell Viability Assay in HepG2 cells - 24 hour (AID 1224867). Further: nearly all actives have a fitted effect of over 50% in size. In a few lines: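 qHTS, HepG2, 600 cells/well, RealTime-Glo (NanoLuc + prosubstrate) added with cells; 5 h preincubation; DMSO compound addition; 37 C; luminescence at 0/8/16/24/32/40 h.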
A short description of experiment [16]: qHTS RealTime-Glo MT Cell Viability Assay in HEK293 cells - 32 hour (AID 1224868). The method in brief: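 Assay medium contained NanoLuc luciferase plus cell-permeant prosubstrate, added with HEK293 cells at 600 cells/well. After 5 h at 37 C/5% CO2 compounds were added; plates stayed at 37 C for 40 h with serial luminescence reads.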
Experiment [17] is described as follows: A CellTox Green Cytotoxicity Assay to monitor cytotoxicity in HEK293 cells - 0 hour (AID 1224869). Further: nearly all actives have a fitted effect of over 50% in size. Further: potency means the concentration at half of the fitted maximal effect. In a few lines:
(§1)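 Seeding of HEK293 cells together with cytotoxicity dye preceded a 5 h incubation at 37 C/5% CO2. Test compounds in DMSO were then added and fluorescence monitored across 40 h.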

The nature of experiment [18]: qHTS RealTime-Glo MT Cell Viability Assay in HepG2 cells - 40 hour (AID 1224870). Further: nearly all actives have a fitted effect of over 50% in size. In a few lines: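 HepG2 cells mixed with RealTime-Glo MT reagents (NanoLuc plus cell-permeant prosubstrate) were seeded at 600 cells/well, incubated 5 h at 37 C/5% CO2, then pinned with compounds in DMSO; nonlytic luminescence tracked viability during 40 h treatment.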
A short description of experiment [19]: A CellTox Green Cytotoxicity Assay to monitor cytotoxicity in HEK293 cells - 40 hour (AID 1224871). Further: nearly all actives have a fitted effect of over 45% in size. Further: potency means the concentration at half of the fitted maximal effect. The method in brief: as §1
Experiment [20] can be described thus: qHTS assay to identify small molecule agonists of H2AX - cell viability counter screen (AID 1224847; calls by dose curve; further: top concentration of the series differs between compounds; nearly all actives have a fitted effect of over 30% in size). The method in brief:
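Cells plated first: CHO-K1, 1000 per well in 10% FBS medium, incubated overnight at 37C. Then 15-point compound titration added (final DMSO 0.76%) for 3 hr. Finally CellTiter-Glo added and luminescence read.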

Structures are written as SMILES. Values joined by “and” are separate entries in the source; they are usually repeats but may differ in a detail not shown here. Equal values may be shown once. Records with an inconclusive call do not appear. The source holds several records for some structures; these can differ, active in one and inactive in another. Active and inactive are the calls of the source. Unless noted, the call rests on the fitted dose curve; in most records, active means well fitted curve in the direction sought with a large enough effect in the repeat runs; inconclusive means weak or mixed curves; inactive means no such curve, though single readings can be large; an effect the other way counts as inactive or inconclusive.
On the % scale 0 is the no-effect control and ±100 the full control effect.

Luciferin 4-monooxygenase (Photinus pyralis), sequence (P08659 whole entry, looked up): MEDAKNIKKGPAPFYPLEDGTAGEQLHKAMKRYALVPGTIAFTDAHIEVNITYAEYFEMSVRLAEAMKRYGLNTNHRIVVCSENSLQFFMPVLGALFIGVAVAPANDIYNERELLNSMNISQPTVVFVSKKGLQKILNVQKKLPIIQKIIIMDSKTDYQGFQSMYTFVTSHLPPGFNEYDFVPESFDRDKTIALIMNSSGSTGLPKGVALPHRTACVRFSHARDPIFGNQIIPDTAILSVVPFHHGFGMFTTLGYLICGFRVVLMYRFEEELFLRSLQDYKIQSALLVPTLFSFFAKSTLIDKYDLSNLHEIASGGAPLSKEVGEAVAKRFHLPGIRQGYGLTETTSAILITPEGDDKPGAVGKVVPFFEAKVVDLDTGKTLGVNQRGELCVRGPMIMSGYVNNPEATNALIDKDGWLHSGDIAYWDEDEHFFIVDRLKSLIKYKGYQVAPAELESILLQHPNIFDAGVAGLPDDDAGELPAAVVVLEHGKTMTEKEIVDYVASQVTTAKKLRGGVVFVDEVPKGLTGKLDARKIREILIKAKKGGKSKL
Nuclear receptor subfamily 1 group I member 3 (Homo sapiens), sequence (Q14994 whole entry, looked up): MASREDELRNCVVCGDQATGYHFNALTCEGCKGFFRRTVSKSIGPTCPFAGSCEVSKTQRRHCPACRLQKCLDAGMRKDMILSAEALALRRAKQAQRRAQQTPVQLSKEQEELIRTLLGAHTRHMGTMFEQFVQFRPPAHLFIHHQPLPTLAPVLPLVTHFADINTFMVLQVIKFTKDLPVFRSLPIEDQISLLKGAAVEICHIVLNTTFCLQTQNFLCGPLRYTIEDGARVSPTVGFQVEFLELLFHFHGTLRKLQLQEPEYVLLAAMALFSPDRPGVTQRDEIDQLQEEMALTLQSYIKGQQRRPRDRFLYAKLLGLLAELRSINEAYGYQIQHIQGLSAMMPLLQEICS

As for `CCO[Si](CCCNC(N)=O)(OCC)OCC`, the Potency result in experiment [1], in experiment [2], in [3], in [4], in experiment [5] and in [6] was “inactive” throughout. In addition, the Potency result in experiment [7], in [8], in experiment [9], in experiment [10], in experiment [11] and in experiment [13] was “inactive” in each case. In addition, the Potency entry in experiment [15], in [16], in experiment [17], in experiment [18] and in experiment [19] was “inactive” throughout. In addition, the call in [12] was inactive. In experiment [14], the activity change, positive = activation is 8.59% (inactive) and 5.1% (inactive).

In the case of `ClC/C=C/CCl`, the Potency result in experiment [1], in experiment [2], in experiment [3], in experiment [4], in experiment [5] and in [6] was “inactive” each time. Also, the Potency entry in [7], in experiment [8], in [9], in experiment [10], in [11] and in experiment [13] was “inactive” in each case. Besides, the Potency entry in experiment [15], in [16], in [17], in experiment [18] and in experiment [19] was “inactive” throughout. Besides, the outcome in experiment [12] was inactive. Further, the activity change, positive = activation in [14] is -1.09% (inactive) and 0.131% (inactive).

Consider `Nc1cc(Cl)c(N)c(Cl)c1`, for which the Potency entry in experiment [1], in experiment [2], in [3], in experiment [4], in experiment [5] and in [6] was “inactive” in each case. Also, the Potency entry in experiment [9], in experiment [10], in experiment [20], in experiment [15], in experiment [16] and in [17] was “inactive” each time. Also, in experiment [19], the Potency entry is “inactive”. Also, in [12], the compound was called inactive.

As to `CC(=O)Nc1ccc2c(c1)Cc1cc(NC(C)=O)ccc1-2`, the Potency entry in experiment [1], in experiment [2], in experiment [3], in [4], in experiment [6] and in experiment [9] was “inactive” each time. For the same compound, the Potency entry in [10], in experiment [11], in experiment [20], in [15], in experiment [16] and in experiment [17] was “inactive” throughout. In addition, the Potency result in experiment [19] was “inactive”. The Potency entry in experiment [5] is “inactive and 7.7 µM (active)”. The compound was called inactive in experiment [12].

Regarding `CCCCCC=O`, the Potency result in experiment [1], in [2], in experiment [3], in experiment [4], in [5] and in experiment [7] was “inactive” throughout. The Potency entry in experiment [8], in [9], in experiment [10], in experiment [11], in experiment [20] and in [13] was “inactive” throughout. In addition, the Potency result in experiment [15], in [16], in experiment [17] and in experiment [19] was “inactive” throughout. For the same compound, the call in experiment [12] was inactive. For the same compound, the activity change, positive = activation in [14] was 8.48% (inactive) and 5.45% (inactive).

As to `C=C[Si](OCCOC)(OCCOC)OCCOC`, the Potency entry in experiment [1], in experiment [2], in [3], in experiment [4], in experiment [5] and in [9] was “inactive” in each case. Besides, the Potency result in experiment [10], in experiment [11], in [15], in [16], in [17] and in experiment [19] was “inactive” in each case. For the same compound, the result in experiment [12] was inactive.

For `Nc1ccc(N)c(Cl)c1`, the Potency result in experiment [1], in experiment [2], in [3], in experiment [4], in [10] and in experiment [15] was “inactive” each time. Further, the Potency result in experiment [16] and in experiment [18] was “inactive” in each case. Further, the compound was classed as inactive in experiment [12]. The Potency is 68.5 µM (active) and 54.5 µM (active) in experiment [13]; “inactive and 38.9 µM (active)” in experiment [17]; “inactive and 38.9 µM (active)” in experiment [19]. Moreover, the activity change, positive = activation in experiment [14] is -59.7% (inactive) and -39% (inactive).
